High-throughput results deposited in PubChem by several laboratories.
TMEM16A inh: TMEM16A chloride channel inhibitors, primary screen, cell-based, HTS; actives 1.2% (n = 310,000); Anoctamin-1 (Mus musculus), Q8BHY3; AID 588511, 2011; HEK293 TMEM16A/YFP iodide influx fluorescence, ionomycin; normalized B-score (activity score, 25-100; higher = stronger inhibition) at 10 µM;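 active = ratio plate-corrected score three or more library SD toward inhibition, starting fluorescence score within five deviations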;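 note: score derived from kinetic fluorescence span divided by baseline fluorescence per well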
CHT allo act: CHT positive allosteric modulators, primary screen, cell-based, membrane potential dye, choline EC20; High affinity choline transporter 1 (Homo sapiens), Q9GZV3; CHT-expressing cells; active compounds read high; LV-AA mutant CHT in HEK293 cells; B-score at 10 µM; actives 0.49% (n = 310,000); AID 488977, 2010;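 active = initial fluorescence not abnormally high and integrated response B-score, plate-corrected, over 3 SD above library mean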
ANO1 activ: TMEM16A chloride channel activators or potentiators, primary screen, cell-based, HTS; Anoctamin-1 (Mus musculus), Q8BHY3; HEK293 TMEM16A/YFP-H148Q/I152L, iodide quench fluorescence; active compounds read low; B-score at 10 µM; actives 0.3% (n = 340,000); AID 623877, 2012;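 active = fluorescence-ratio B-score plate-corrected deviation score at least 3 library SD below zero, with starting fluorescence score within 5 deviations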;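 note: channel opened by trigger with iodide after compound preincubation; score built on the fluorescence ratio of max minus min over baseline; more negative score means more quench and so TMEM16A activation or potentiation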
PKA-R1A act: activators of PKA-R1A holoenzyme, primary screen, biochemical, fluorescence polarization, Cy5-IP20, bovine R1A, mouse PKAc; PKA-R1A dissociation; scaled: DMSO 0%, 113 µM cGMP 100%; activation, % at 11.4 µM; actives 0.083% (n = 340,000);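 active = percent activation above the mean of all tested compounds plus 3 SD, cut at about 19% in these data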;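 note: higher means more PKAc released from R1A so a rise in polarization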
PKA-R2B activ: activators of PKA-R2B holoenzyme, primary screen, biochemical, fluorescence polarization, Cy5-IP20, human. cAMP-dependent protein kinase catalytic subunit beta (Homo sapiens) + cAMP-dependent …. PKA-R2B holoenzyme dissociation; R2B truncated from residue 108, S112A mutant; 0% DMSO only, 100% 113 µM cGMP. activation, % at 11.4 µM. actives 0.079% (n = 340,000);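 active = activation above a cutoff set at the mean over all compounds plus 3 SD, cut at about 18% in these data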;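 note: higher means more holoenzyme dissociation and a rise in polarization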
Target sequence (P31323 whole entry, looked up, other chains not shown, the tested form may be a part): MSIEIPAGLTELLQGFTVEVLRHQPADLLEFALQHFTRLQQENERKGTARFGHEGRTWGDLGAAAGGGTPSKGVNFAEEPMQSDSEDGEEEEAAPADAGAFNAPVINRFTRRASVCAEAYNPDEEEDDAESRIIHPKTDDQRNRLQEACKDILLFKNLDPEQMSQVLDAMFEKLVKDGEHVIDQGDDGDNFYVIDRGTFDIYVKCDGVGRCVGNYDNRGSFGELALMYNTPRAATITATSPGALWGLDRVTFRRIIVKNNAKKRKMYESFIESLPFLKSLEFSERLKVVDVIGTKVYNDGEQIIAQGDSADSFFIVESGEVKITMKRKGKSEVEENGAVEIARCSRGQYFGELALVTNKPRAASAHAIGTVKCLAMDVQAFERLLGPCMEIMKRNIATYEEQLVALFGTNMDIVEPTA
CHT inh: inhibitors of human choline transporter CHT | actives 0.86% (n = 310,000) | B-score at 10 µM | High affinity choline transporter 1 (Homo sapiens), Q9GZV3 | CHT-expressing cells, membrane potential dye, choline response; active compounds read low;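 active = B-score over 3 SD under the library average, and starting fluorescence ratio not unusually high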;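 note: choline stimulus applied at its EC90 after an EC20 pre-addition; B-score computed on integrated fluorescence ratio after choline addition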
CHT block conf: CHT inhibitors, confirmation, cell-based, membrane potential dye, duplicate; shares compounds with CHT inh; CHT-expressing cells, choline membrane potential dye; LV-to-AA substituted CHT, HEK293 cells; CHT activity remaining % of control (active compounds read low), % at 10 µM; actives 70% (n = 2,400); AID 493221, 2011;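 active = choline transporter activity left, mean of duplicates at 10 µM, below buffer-only control mean minus 3 SD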;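 note: depolarization triggered by choline at its EC90 following an EC20 pre-addition; 0% = hemicholinium-3 full block and 100% = buffer-only control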
HEK293 CHT ctr: membrane potential effects in parental HEK293, counter-screen for CHT inhibitor project, cell-based, membrane potential dye; shares compounds with CHT inh; actives 4% (n = 2,400); membrane potential ratio readout (active if shifted either direction beyond buffer ±3SD; no single direction) at 10 µM; choline response; active = decrease or increase beyond buffer ±3SD;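 note: parental cells lack the transporter so any hit is non-specific; ratio is peak minus trough fluorescence over baseline after EC90 choline challenge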
Numbers without * were called inactive; i = inactive; · = no result shown. Sampled rows, rich in hits. Any-hit rate of the full collection: about 2.5%.

SMILES	TMEM16A inh	CHT allo act	ANO1 activ	PKA-R1A act	PKA-R2B activ	CHT inh	CHT block conf	HEK293 CHT ctr
CCOC(=O)N1CCC(NC(=O)c2ccc(Cl)cc2)CC1	i	i	i	-10	8	i	·	·
CC(C)NC(=O)c1cnc(N2CCN(c3ccccn3)CC2)c2ccccc12	i	i	i	-11	-12	i	·	·
COc1cccc(CNc2ccc(N3CCC(C)CC3)cc2)c1OC	i	i	i	-1	-3	-5.4*	54%*	i
Cc1ccc(NC(=S)NCc2ccc(S(N)(=O)=O)cc2)cc1Cl	i	i	i	6	-6	i	·	·
N#C/C(=N\Nc1cccc([N+](=O)[O-])c1)C(=O)c1ccc(Br)cc1	25*	i	i	-17	-5	-10*	63%*	i
O=C(CCC(=O)Nc1ccccc1Cl)NNC(=O)C1CCCCC1	·	·	i	1	4	·	·	·
Cn1c(=O)n(C)c2cc([N+](=O)[O-])c(N3CCN(C(=O)c4cccc(Cl)c4)CC3)cc21	i	i	i	-10	-13	i	·	·
Cc1ccc(-n2cc(CN3CCN(Cc4nccn4C)CC3)c(-c3ccc(F)cc3)n2)cc1	i	i	i	-10	-2	-6.4*	29%*	i
N#CCCN(C(=O)COC(=O)c1cc(=O)[nH]c2ccccc12)c1ccccc1	·	·	i	-13	-18	·	·	·
CCN(Cc1cc(=O)n2ccsc2n1)Cc1nc2ccccc2c(=O)[nH]1	i	i	i	-2	-7	i	·	·
Nc1cc(S(=O)(=O)Nc2ccccc2Cl)ccc1N1CCOCC1	i	i	i	-9	11	i	·	·
COc1cc(OC)cc(C(=O)NCC(=O)Nc2ccc(-c3ccccc3)cc2)c1	i	i	i	1	-1	i	·	·
NCCCCCc1nnc(SCc2ccc(Cl)c(Cl)c2)o1	i	i	i	3	7	-5.4*	30%*	i
CC(/C=C1\SC(=O)N(CCCC(=O)O)C1=O)=C\c1ccccc1	i	i	i	-8	0	-5*	64%*	i
CCCc1cc(-c2n[nH]c(C)c2-c2ccc(C(=O)OCC)o2)c(O)cc1O	i	i	i	-20	-24	i	·	·
C=CCN1C(=O)c2ccc(C(=O)N(CC)CC(=O)Nc3ccc(OC)cc3)cc2C1=O	i	i	i	-4	-7	i	·	·
S=C(Nc1ccc(Cc2ccncc2)cc1)Nc1cccc(Cl)c1	i	i	i	8	-1	-6.6*	i	i
Cc1nc(SCC(N)=O)[nH]c(=O)c1Cc1ccc(OC(C)C)cc1	i	i	i	7	-10	-6.1*	i	i
CC(C)NCC(O)c1ccc(O)c(O)c1 (centres undefined)	i	i	i	-10	1	-6.4*	30%*	i
COc1ccc(/C=C2/CSC/C(=C/c3ccc(OC)c(OC)c3)C2=O)cc1OC	·	·	i	1	-3	·	·	·
COc1ccc2occ(C(=O)c3ccccc3)c2c1	i	i	i	-2	-9	i	·	·
O=[N+]([O-])c1cc(C(F)(F)F)cc([N+](=O)[O-])c1N1CCCNCC1	i	i	i	-15	-3	-8.8*	16%*	i
Cc1cc(NCCN2CCOCC2)n2ncc(-c3ccccc3)c2n1	i	i	i	-2	9	i	·	·
COCCCN=C1NN=C(c2cc(C)n(-c3ccccc3F)c2C)CS1	i	i	i	3	-15	-6.5*	33%*	i
CCCCn1c(NC(=O)CC)c(C#N)c2nc3ccccc3nc21	i	i	i	2	-2	i	·	·
SMILES	TMEM16A inh	CHT allo act	ANO1 activ	PKA-R1A act	PKA-R2B activ	CHT inh	CHT block conf	HEK293 CHT ctr
O=C(COc1ccccc1-c1ccccc1)NNC(=O)NC1CCCCC1	i	i	i	-3	-9	-6.3*	34%*	i
O=C(CCCc1nc2ccccc2s1)Nc1ccc(N2CCOCC2)cc1	i	i	i	-8	4	-6.7*	i	i
Cc1cc(/C=N/NC(=O)C(=O)NCc2ccccn2)c(C)n1-c1ccccc1	i	i	i	-6	15	-7*	34%*	i
Cc1ccc(C(C)NC(=S)NC2CCCCC2)cc1C (centres undefined)	i	i	i	10	9	-12*	22%*	i
CC1CCCN(C(=S)Nc2ccc(S(=O)(=O)N3CCCCC3)cc2)C1 (centres undefined)	i	i	i	-9	3	-13*	i	i
COc1ccc(C(c2nnnn2CCc2ccccc2)N2CCN(C)CC2)cc1OC (centres undefined)	·	·	i	-7	-2	·	·	·
Cc1ccnc(SCc2cc(=O)c(OC(=O)c3ccc(S(=O)(=O)N(C)C)cc3)co2)n1	i	i	i	-1	-4	-6.5*	58%*	i
CC(C)(C)OC(=O)N1CCC(CC2CC(c3ccccc3)=NO2)(C(=O)O)CC1 (centres undefined)	i	i	i	1	2	i	·	·
O=C(Nc1nnc(-c2ccc(F)cc2)o1)c1cc(Cl)sc1Cl	i	i	i	3	-9	-6.8*	63%*	i
O=C1Nc2ccc(S(=O)(=O)N3CCCCCC3)c3cccc1c23	i	i	i	-7	-2	i	·	·
COc1ccc(C(CNC(=O)c2c(C)nn(Cc3ccc(C)cc3)c2Cl)N2CCOCC2)cc1 (centres undefined)	·	·	i	-24	1	·	·	·
CCn1c(SCC(=O)NC2CCCC2)nnc1C(C)NC(=O)c1ccccc1Br (centres undefined)	i	i	i	3	-6	i	·	·
CC(=O)c1ccc(-c2cc([C@H]3[C@H]4C=CC[C@@H](C)[C@@H]4C(=O)N3Cc3ccccc3)ccc2F)cc1	i	i	i	-8	-1	i	·	·
Cc1ccc(C(=O)N/C(=C\C=C\c2ccccc2)C(=O)NCc2ccco2)cc1	i	i	i	-2	-12	-6.6*	54%*	i
